Assay results published in PubChem BioAssay (Tox21).
Activity calls are given as the source filed them. The call rests on the fitted dose curve; in most records, active means well fitted activation curve with a large enough effect in the repeat runs; inconclusive means weak or mixed curves; inactive means flat fitted curve, though single readings scatter.

experiment: Caspase-3/7 induction in CHO-K1 cells by small molecules, qHTS assay (AID 1346980); settings: CHO-K1 caspase-3/7 induction, Caspase-Glo luminescence, 17 h; series mostly up to 92.4 µM; caspase-3/7 activation: at the top concentration; further: nearly all actives have a fitted effect of over 15% in size
Method in brief: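 Luminescent Caspase-Glo 3/7 read (30min, room temperature) quantified apoptosis induction. Cells were wild-type CHO-K1, treated with compound for 17hr at 37 C and 5% CO2.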
On the % scale 0 is the no-effect control and ±100 the full control effect.

| SMILES | caspase-3/7 activation | Potency |
| --- | --- | --- |
| C=C(Cl)Cl | 1.45% (inactive) |  |
| CCOC(=O)c1cn2nc(OP(=S)(OCC)OCC)cc2nc1C | -2.32% (inactive) |  |
| O=C(O)C(F)(F)C(F)(F)C(F)(F)C(F)(F)C(F)(F)F | 0.0969% (inactive) |  |
| O=C(O)c1ccc(=O)[nH]c1 | -0.487% [at 42.5 µM] (inactive) |  |
| Cc1nc2ccccc2c(=O)n1-c1ccccc1Cl | -0.22% (inactive) |  |
| CC(=O)NNc1ccccc1 | -0.74% (inactive) |  |
| N#CC(C#N)=C(C#N)C#N | 0.451% (inactive) |  |
| COc1cc(CC(C)N)c(OC)cc1Br (centres undefined) | 0.966% (inactive) |  |
| O=P(OCC(Br)CBr)(OCC(Br)CBr)OCC(Br)CBr (centres undefined) |  | inactive |
| O=C(Cl)OCCOCCOC(=O)Cl | -1.68% (inactive) |  |
| N#CC(C#N)=Cc1ccc(O)c(O)c1 | -0.0476% [at 42.5 µM] (inactive) |  |
| COc1ccc2c(c1OC)C(=O)O[C@H]2[C@@H]1c2cc3c(cc2CCN1C)OCO3 | 0.0294% [at 42.5 µM] (inactive) |  |
| CC(C)(C)N(NC(=O)c1ccc(Cl)cc1)C(=O)c1ccccc1 | -1.26% (inactive) |  |
| NCCc1cc(O)c(O)cc1O | -2.08% [at 42.5 µM] (inactive) |  |
| C[Si](Cn1cncn1)(c1ccc(F)cc1)c1ccc(F)cc1 |  | inactive |
| COc1cc(C[C@@H](C)N)c(OC)cc1Br | 0.837% (inactive) |  |
| C[C@H]1[C@@H]2Cc3ccc(O)cc3[C@@]1(C)CCN2C | -0.645% [at 240 µM] (inactive) |  |
| O=[N+]([O-])/C=C/c1ccccc1 |  | inactive |
| CNC(=O)Oc1cccc(N=CN(C)C)c1 | -0.788% (inactive) |  |
| CCOC(C(=O)OCCN(C)C)(c1ccccc1)c1ccccc1 | 0.799% [at 42.5 µM] (inactive) |  |
| CCCCCCCCCCCC[N+](C)(C)CCOc1ccccc1 | 12.1% [at 42.5 µM] (inactive) |  |
| CC(C)(C#N)C(C)(C)C#N | -0.677% (inactive) |  |
| Nc1c(Br)cc(Br)c2c1C(=O)c1ccccc1C2=O | 3.36% [at 19 µM] (inactive) |  |
| CC(C)(C)NCC(O)c1cc(Cl)c(N)c(C(F)(F)F)c1 (centres undefined) | 3.99% [at 42.5 µM] (inactive) |  |
